Data from PubChem BioAssay AID588852 (The Scripps Research Institute Molecular Screening Center, 2011).
Among all 360,000 compounds or so, about 4,600 (1.3%) were called active. Many of the other results were omitted from the sample, so actives are more common in it than they were. Values without a mark were called inactive.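 Rule for the calls: active = percent inhibition above its own plate's cutoff, namely the mean of that plate's compound wells plus 3 SD; inactive = the rest.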

Biological target: Muscarinic acetylcholine receptor M1 (Homo sapiens) (UniProt P11229)
Assay: human M1 muscarinic receptor antagonists, primary screen, CHO-K1 cells, Fluo-8 calcium fluorescence, 1536-well (AID 588852);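 note: peak over basal fluorescence ratio during 140 s after agonist addition; 0% = ACh EC80 plus DMSO and 100% = DMSO alone without agonist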
Details: CHO-K1 hM1, Fluo-8 calcium fluorescence, ACh EC80 antagonist; at 3 µM; stronger effect = higher value

Sequence of Muscarinic acetylcholine receptor M1 (Homo sapiens) (P11229 whole entry, looked up): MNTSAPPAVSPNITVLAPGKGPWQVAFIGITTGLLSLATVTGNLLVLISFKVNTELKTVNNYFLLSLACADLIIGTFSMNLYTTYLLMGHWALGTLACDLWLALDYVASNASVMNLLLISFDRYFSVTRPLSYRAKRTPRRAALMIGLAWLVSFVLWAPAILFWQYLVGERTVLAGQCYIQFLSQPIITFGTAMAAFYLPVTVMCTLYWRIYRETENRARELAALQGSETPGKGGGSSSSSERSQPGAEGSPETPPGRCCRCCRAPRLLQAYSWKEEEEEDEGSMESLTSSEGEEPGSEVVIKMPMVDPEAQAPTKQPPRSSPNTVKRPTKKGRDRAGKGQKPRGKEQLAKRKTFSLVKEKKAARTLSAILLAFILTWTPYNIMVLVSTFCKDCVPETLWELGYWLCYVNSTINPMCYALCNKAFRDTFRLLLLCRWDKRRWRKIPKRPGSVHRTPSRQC

Row | Compound | inhibition
1 | NC1=NC(=O)C2(COC(c3ccccc3Cl)OC2)S1 (stereo not drawn) | -9.62%
2 | O=C(CSc1nc2ccccc2o1)N1c2ccccc2Sc2ccc(Cl)cc21 | -3.61%
3 | C=CCC1(CC=C)CCCN1C(=O)c1cc(COc2ccc(-n3cncn3)cc2)on1 | 38.7% (active)
4 | Cc1ccc2cc(C)c(N3CCC(C)CC3)nc2c1 | 1.39%
5 | N#C/C(=C/c1ccc(N2CCCCC2)o1)C(=O)NCCc1c[nH]c2ccccc12 | 44.3% (active)
6 | COc1ccc(CN(C)C(=O)Cc2c[nH]c3ccccc23)c(OC)c1OC | -18.1%
7 | COc1ccc(-c2cc(C(=O)NCCCN3CCCC3=O)c3ccccc3n2)cc1OC | 19.9%
8 | CNS(=O)(=O)c1ccc(N2CCCC2=O)c([N+](=O)[O-])c1 | -23.5%
9 | O=C(CCc1ccc(S(=O)(=O)N2CCOCC2)cc1)OCC(=O)c1ccc(Br)cc1 | 9.26%
10 | Cc1ccc(C(=O)Nc2ccc3c(c2)OCCO3)cc1S(=O)(=O)N1CCOCC1 | -13.2%
11 | O=C(CN1CCCCCC1)N1c2ccccc2Sc2ccc(C(F)(F)F)cc21 | 102% (active)
12 | COc1ccc(-c2cnc3c(c2)C(=O)N([C@H](C)CO)C[C@@H](C)[C@H](CN(C)Cc2ccccc2)O3)cc1 | 79.4% (active)
13 | C=Cn1cc[n+](CC(=O)c2ccc(OC)c(OC)c2)c1 | 8.24%
14 | C=C(C)c1cccc(C(C)(C)NC(=O)N2CCN(c3ncccn3)CC2)c1 | -3.97%
15 | CCN(CC)S(=O)(=O)c1ccc(N(C)CCc2ccc(OC)c(OC)c2)nc1 | -0.86%
16 | CCCCOc1ccc(C(C)(O)CCN2CCOCC2)cc1 (stereo not drawn) | -7.98%
17 | COc1ccc(CCNC(=O)CCNS(=O)(=O)c2cc(Br)cnc2N)cc1OC | -19.1%
18 | COc1ccccc1C(=O)Nc1ccc(C)c(S(=O)(=O)N2CCCCC2)c1 | 5.17%
19 | O=C(CNC(=O)c1ccccc1Br)NCCSc1ccc(Br)cc1 | -10.6%
20 | O=C(Nc1cccc(Cl)c1N1CCOCC1)c1ccc2c(c1)OCCO2 | -6.53%
21 | CCCc1noc2c1/C(=N\O)CCC2 | -7.37%
22 | COc1ccccc1CC1(C)C(=O)Nc2ccc(OC(F)(F)F)cc21 (stereo not drawn) | -12.6%

Row | Compound | inhibition
23 | CCOc1ccc(NC(=O)c2ccc(NC(=O)COC(=O)c3ccc(NC(=O)CC#N)cc3)cc2)cc1 | 7.32%
24 | CCC(C)(C)c1ccc(Oc2ccc(NC(=O)COC(=O)C3=COCCO3)cc2)cc1 | 24.8% (active)
25 | CC(=O)Nc1ccc(Nc2ncnc3c2nnn3Cc2ccccc2Cl)cc1 | -1.5%
26 | CC(=O)C1=CCC(c2ccccc2)N(S(=O)(=O)c2ccc(C)cc2)C1 (stereo not drawn) | -10.8%
27 | COc1ccc(C2=Nc3ccccc3NC(=O)C2N(C(=O)c2cc3ccccc3[nH]2)c2ccccc2)cc1 (stereo not drawn) | -26.4%
28 | COc1cc(OC)cc(C(=O)NNC(=O)CNC(=O)c2ccc(Br)o2)c1 | 15.6%
29 | CCN(CC)CCNC(=O)c1ccc(NC(=O)c2c(F)cccc2Cl)cc1 | -0.98%
30 | COc1cccc(CNC(C)C(=O)Nc2ccc(S(=O)(=O)N3CCCC3)cc2)c1 (stereo not drawn) | 39.5% (active)
31 | COc1ccccc1N(C)S(=O)(=O)c1ccc(C(=O)N2CCC(C(N)=O)CC2)cc1 | -7.95%
32 | Cc1ccc(CN2CCN(Cc3ccc(OCCO)cc3)CC2CCO)o1 (stereo not drawn) | -10.3%
33 | COc1ccc(C(=O)NC2CC(C)(C)Cc3c2cnn3-c2ccccc2C)o1 (stereo not drawn) | 0.26%
34 | CCC(C)N1C(=O)S/C(=C/c2ccc(Sc3nc4ccccc4[nH]3)o2)C1=O (stereo not drawn) | 32.9% (active)
35 | S=C(NCCCc1cnc[nH]1)NCCCN(Cc1ccc(Cl)c(Cl)c1)c1ccc(Br)cn1 | 0.91%
36 | CC[C@@H](C)[C@@H]1CN([C@@H](C)CN2CCC[C@H]2CN2C(N)=NC[C@H]2C(C)C)C(=N)N1CCc1ccc(Cl)c(Cl)c1 | 16.5%
37 | OC[C@@H]1CN(Cc2ccc(F)cc2)C[C@H](n2cnc3c(NC4CCCC4)ncnc32)O1 | -0.24%
38 | Cc1cc(OCCCN2CCN(Cc3ccccc3)CC2)ccc1[N+](=O)[O-] | 54.7% (active)
39 | COc1ccc(CC2(CO)CCN(Cc3cnn(C)c3)CC2)cc1 | 1.8%
40 | Cn1c(CCN2CCN(c3ccccn3)CC2)nc2cc(NS(=O)(=O)c3ccc(F)cc3)ccc21 | 69.9% (active)
41 | COc1ccc(NC(=O)CN(C)C(=O)c2cccc(S(=O)(=O)N3CCN(c4ccccc4)CC3)c2)cc1 | 57.7% (active)
42 | CCCCOc1ccc(C(=O)NN2CCN(C)CC2)cc1 | 44.4% (active)
43 | O=C(CC[C@H]1O[C@@H](n2ccc(=O)[nH]c2=O)[C@H](O)[C@@H]1O)N[C@H](Cc1ccccc1)C(=O)NCCCN1CCCC1=O | -9.33%
44 | COC(=O)C1=C(C)NC2=C(C(=O)c3ccccc32)C1c1ccc(-c2ccc(C(=O)O)cc2)o1 (stereo not drawn) | 32.9% (active)

Row | Compound | inhibition
45 | COc1ccc(-c2cc(NC=O)c3ncc(-c4cc(OC)c(OC)c(OC)c4)n3c2)c(OC)c1 | 5.71%
46 | O=C(CN1CCCCC1)N1c2ccccc2Sc2ccc(C(F)(F)F)cc21 | 96.8% (active)
47 | O=C(c1ccccc1Oc1ccccc1)N1CCN(c2ccc(F)cc2)CC1 | 4.1%
48 | COc1cccc(-c2cnc3c(NC(C)=O)cc(-c4cc(F)ccc4OC)cn23)c1 | 13.1%
49 | COc1cccc(CNc2nc(NCc3cccs3)nc3ccsc23)c1 | 51.9% (active)
50 | CCCCC(=O)N(C)c1c(CC)nc2c(OCc3ccc(Cl)cc3Cl)cccn12 | 23.1%
51 | N#Cc1ccc(OCCN2C(=O)NC3(CCSC3)C2=O)cc1 (stereo not drawn) | 5.7%
52 | Cc1nn(Cc2ccc(C(=O)N3N=C(C(F)F)CC3(O)C(F)F)cc2)c(C)c1[N+](=O)[O-] (stereo not drawn) | -0.52%
53 | COC(=O)c1ccc(NC(=O)CN(c2ccc(C)cc2)S(=O)(=O)c2c(C)n[nH]c2C)cc1 | -8.36%
54 | Cc1cccc(OCC(=O)OCC(=O)Nc2ccc(Cl)cn2)c1 | -3.17%
55 | Cc1nc2c(OCc3ccc(Cl)cc3)cccn2c1N(C)Cc1cccs1 | 38.4% (active)
56 | O=C(Nc1ccc2ccccc2c1)Nc1ccc2snnc2c1 | 32.8% (active)
57 | COc1ccc(Cc2nc3ccc(C(=O)N4CCC(N(C)C)C4)cc3o2)cc1 (stereo not drawn) | 3.18%
58 | O=C(CS(=O)(=O)c1ccc(C(F)(F)F)cn1)NNC(=O)c1ccccc1 | 11.9%
59 | CCCC1=Nc2cc(C(=O)NCc3ccco3)ccc2Sc2ccccc21 | 13.6%
60 | Cn1nccc1C(=O)NC1CCCc2c1cnn2-c1ccc(F)cc1F (stereo not drawn) | 31.6% (active)
61 | CC(C)C(NC(=O)c1c(F)cccc1F)C(=O)NNC(=O)c1ccccc1 (stereo not drawn) | 7.65%
62 | COc1ccc(/C=C/C(=O)c2c(O)cc(OC)cc2OC)cc1 | 4.93%
63 | CN(C)CCOCCOc1ccc(Cl)c2ccccc12 | -1.32%
64 | COc1ccc(C2c3c(C)nn(-c4ccccc4)c3NC(=O)N2c2ccccc2)cc1 (stereo not drawn) | -12.4%
65 | CCCc1nc2c3ccccc3ccn2c1Cc1ccccc1C(F)(F)F | 0.78%
66 | CC(C)(C)NC(=O)COc1ccc(CNc2ccc3[nH]c(=O)[nH]c3c2)cc1 | -1.62%

Row | Compound | inhibition
67 | Cc1nn(C)c(Cl)c1CN1CCC(Oc2ccc(C(=O)N3CCCC3)cc2)CC1 | 8.44%
68 | c1ccc(CNCc2ccc(CNCc3ccccc3)cc2)cc1 | 2.12%
69 | COc1ccc(-c2cc(NC=O)c3ncc(-c4ccccc4)n3c2)cc1OC | 4.7%
70 | CCCC(CNC(=O)COC(=O)C1=NNC(=O)CC1)c1ccc(Cl)cc1Cl (stereo not drawn) | -6.04%
71 | COc1ccccc1C(=O)Nc1ccnn1C1CCN(Cc2cnn(C)c2)CC1 | -12.3%
72 | Cc1cc2oc(=O)cc(CN(C)Cc3ccccc3)c2cc1Cl | -3.35%
73 | CC(Oc1cc2oc(=O)c3c(c2cc1Cl)CCCC3)C(=O)NCc1ccncc1 (stereo not drawn) | 1.37%
74 | COc1ccc(-c2cc3c(c4c2ccn4C)C2CCC3C2)cn1 (stereo not drawn) | 3.78%
75 | CCOc1ccc(CCN2C(=S)N([C@@H](CC(C)C)CN3CCC[C@@H]3CN3C(=S)NC[C@@H]3Cc3ccc(O)cc3)C[C@@H]2Cc2ccc(O)cc2)cc1 | -5.61%
76 | COc1cccc(NC(=O)CN(C)C(=O)CSCc2nc3scc(-c4cccs4)c3c(=O)[nH]2)c1 | -1.71%
77 | CCCC(O)(c1ccc(OC)cc1)C(CN(C)C)c1ccccc1 (stereo not drawn) | -7.01%
78 | Cc1ccc(-c2ccc(=O)n(Cc3ccc(F)cc3Cl)n2)cc1 | -14.4%
79 | CN(C(=O)CN1C(=O)NC(C)(CCc2ccccc2)C1=O)c1ccccc1 (stereo not drawn) | -11.9%
80 | Cc1nc2nc(C)c(NS(=O)(=O)c3ccc(C(C)(C)C)cc3)c(=O)n2[nH]1 | 20.2% (active)
81 | CCOc1ccc(CCNC(=O)COC(=O)C2CCN(S(=O)(=O)c3ccccc3)CC2)cc1OCC | -4.87%
82 | Cc1nc2ccc(C(=O)N(C)CC3CCCN(CCc4ccc(Cl)cc4)C3)cc2[nH]1 (stereo not drawn) | 17.1%
83 | COc1cc(CC(=O)Nc2nc(-c3ccc(F)c(F)c3)cs2)cc(OC)c1OC | 32.3% (active)
84 | CC(=O)N[C@H]1[C@H]([C@H](O)[C@H](O)CO)OC(C(=O)O)=C[C@@H]1O | -23.4%
85 | C[N+]1(CC(O)COc2ccccc2)CCN(C(=O)c2ccc([N+](=O)[O-])cc2)CC1 (stereo not drawn) | -2.65%
86 | N#C/C(=C/c1ccc(N2CCOCC2)o1)C(=O)N1CCOCC1 | -3.41%
87 | COc1ccc(C(=O)OCC(=O)NCCCc2ccccc2)cc1OC | -14.8%
88 | O=C(Cn1cc(C(F)(F)F)ccc1=O)Nc1ccc2c(c1)OCCO2 | -0.29%
